# Results from article PMC13494018.
# Biological target: CD276, Q5ZPR3
# Sequence (Q5ZPR3 whole entry): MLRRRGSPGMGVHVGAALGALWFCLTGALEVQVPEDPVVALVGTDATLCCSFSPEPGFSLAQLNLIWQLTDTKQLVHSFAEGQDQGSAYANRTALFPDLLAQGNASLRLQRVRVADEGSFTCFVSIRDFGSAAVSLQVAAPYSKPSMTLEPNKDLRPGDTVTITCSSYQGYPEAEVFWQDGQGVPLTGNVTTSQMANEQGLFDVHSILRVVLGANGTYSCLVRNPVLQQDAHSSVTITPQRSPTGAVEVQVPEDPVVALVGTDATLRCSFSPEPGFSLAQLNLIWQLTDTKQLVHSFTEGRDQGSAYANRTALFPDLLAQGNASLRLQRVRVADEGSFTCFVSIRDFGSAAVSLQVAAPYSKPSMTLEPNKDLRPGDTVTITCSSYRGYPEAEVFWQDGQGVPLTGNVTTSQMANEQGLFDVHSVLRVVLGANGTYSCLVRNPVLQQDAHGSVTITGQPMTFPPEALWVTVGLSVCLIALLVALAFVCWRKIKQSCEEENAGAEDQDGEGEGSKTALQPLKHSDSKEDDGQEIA
row,Binder,binding in a display sort
1,design_616_e8336982-fa4d-4d7c-b06f-9007953e1994_2162_dldesign_0_cycle1_af2pred (protein) MLTPEQLQASINAIKAATRKAVEMARAGNEESAEKLLEVARDIAEALLKTDPEAGKEALKIVEEGEEEARKAAEEVRA,binds (active)
2,design_617_b3fadc1d-0db4-4da8-8433-818493aa2ab2_49_dldesign_0_cycle1_af2pred (protein) SKLSEEAKKKAEEYLKKAEEAYKLAKEDPAAGQAKLSEILTKAMEAQTEFYKKDPSNKEALDYLNKTIQTITKYLVEAAKL,not found (inactive)
3,design_617_b3fadc1d-0db4-4da8-8433-818493aa2ab2_224_dldesign_0_cycle1_af2pred (protein) AEAQALLDQAKAYLAQGTALFQSDPSLSSQALQQFGLAYIYASRAAALATAAGDTATADAAKAVQDQALANMQAIAAS,not found (inactive)
4,design_616_e8336982-fa4d-4d7c-b06f-9007953e1994_2036_dldesign_0_cycle1_af2pred (protein) GAEELAAEARKAYNEMLELLEKAKETGKTEEYVKKAAEIGRANPIAGQMAMNTVAARDPELAAKLRKAMA,not found (inactive)
5,design_617_b3fadc1d-0db4-4da8-8433-818493aa2ab2_636_dldesign_0_cycle1_af2pred (protein) TATLKEILAKVEKALELLKNASPETLNQALSLLTQAWALANKVDPAVAAAINAAIAALVDGMAKGVEVASKEGSAAAEKAIAAVKAAI,not found (inactive)
6,design_617_b3fadc1d-0db4-4da8-8433-818493aa2ab2_145_dldesign_0_cycle1_af2pred (protein) LQETADKAIEAANKLAELDPEVGDALKTAAETALAQGNEAQARAVKNMAESAYKYFSAKAEAAKAAAEAAA,not found (inactive)
7,design_616_e8336982-fa4d-4d7c-b06f-9007953e1994_2287_dldesign_0_cycle1_af2pred (protein) TPEQLKQAAKQALAAAKALVKNAKQASLEDAKKLAEVAKDLTENAIKAAAKAGPEAEKEAKAKAEEIKKAAEEAIAAKEA,not found (inactive)
8,design_617_b3fadc1d-0db4-4da8-8433-818493aa2ab2_117_dldesign_0_cycle1_af2pred (protein) AEKDEEAKKLVEKAKELAEAGLQTAQATGNVALAQAAANMAKALAKEAIRLAEDEKVKEEAKKEAKQAEKALKQAKA,not found (inactive)
9,design_616_e8336982-fa4d-4d7c-b06f-9007953e1994_2365_dldesign_0_cycle1_af2pred (protein) DVGAATVAAVNATAAAALAAVKEAAKLSPEEAKAATGAALAALADTVGQANKAALAHPEHSAQIVGTGVDALAAVQAAADEAIAKAKA,not found (inactive)
10,design_616_e8336982-fa4d-4d7c-b06f-9007953e1994_2109_dldesign_0_cycle1_af2pred (protein) AAAAQAAAADAALAAATSMLEKAKEMAATNPESAKKAATVAVDLANYAIALPAATPEQKAQAQKIKEEAEALIASL,not found (inactive)
11,design_617_b3fadc1d-0db4-4da8-8433-818493aa2ab2_588_dldesign_0_cycle1_af2pred (protein) AAAEAAKLQAERDALIKKALEAIEEASALAKELGNQEALALVHKSLTLIAKSLGADAETGLKLAKEALKAAEAALALLKKA,not found (inactive)
12,design_617_b3fadc1d-0db4-4da8-8433-818493aa2ab2_206_dldesign_0_cycle1_af2pred (protein) ADALTKKTAEAIYQQVKKRAEELLKKAKEGTPELAKELAKELKKIAEANAKALSSLGPLGEEYAKKVKEYAEKVIKEIEKII,not found (inactive)
13,design_616_e8336982-fa4d-4d7c-b06f-9007953e1994_2209_dldesign_0_cycle1_af2pred (protein) NAEAGKYLEEALKLAAEAQKAAAANPAVAPEVIAQASRLVAEAAKAALAGDTKAAKEYLEKMKELRDAAKAALAAA,not found (inactive)
14,design_616_e8336982-fa4d-4d7c-b06f-9007953e1994_2198_dldesign_0_cycle1_af2pred (protein) MEEERRKKAEELLEKATKELKAMQAQAEALAKAGDIGAATQLVVDAARYGAEVTREAEKIDPEVAEKMAEVTNKIIAAALKALTAYAA,not found (inactive)
15,design_616_e8336982-fa4d-4d7c-b06f-9007953e1994_2151_dldesign_0_cycle1_af2pred (protein) GAAAAAEETAKKVAKYLVKGDAEEAAKEALKGHTKNQAQHIVLRAANLAAKETGKSQSIYAKAAEAIALIEA,not found (inactive)
16,design_616_e8336982-fa4d-4d7c-b06f-9007953e1994_2432_dldesign_0_cycle1_af2pred (protein) NQTKSLAQGAIAMAEAIAEELRRLGDEESAKKVEEMAKEAKKLIEEGKYEEALKVATEGVAYGAERVAALR,not found (inactive)
17,design_617_b3fadc1d-0db4-4da8-8433-818493aa2ab2_734_dldesign_0_cycle1_af2pred (protein) MAEEIIREATRVATEAARLAVKYGNEVANKALALAVEAMELAASGENAEEAKKKLEEAKKLLEEAKKIAKEKE,not found (inactive)
18,design_617_b3fadc1d-0db4-4da8-8433-818493aa2ab2_522_dldesign_0_cycle1_af2pred (protein) ADPAQASQQALNAAKAAIKSAARAAKAGNLEDAKKLAEVAADLIAQASPEQAAEALKVAKEEAAEVPEIAEYMISKAEAALAQAKARA,not found (inactive)
19,design_617_b3fadc1d-0db4-4da8-8433-818493aa2ab2_655_dldesign_0_cycle1_af2pred (protein) AEEEERLRRQAEGLYELTKAVAEYLAKNPAAAEQAKALKEKAEKAFEEGMKEHPAEAIRRLQAVLNEASRAAIAASA,not found (inactive)
